Results on five compounds are retold here after PubChem BioAssay.

The nature of test [1]: rapamycin-like changes in RPL19A-GFP expression – cell-based, S. cerevisiae, multiplex flow cytometry, primary screen (AID 1862; in the data active = percent of DMSO control GFP below about 86%;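 note: lower values mimic rapamycin by blocking the RPL19A rise seen in DMSO cells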). The following applies: S. cerevisiae RPL19A-GFP strain, flow cytometry fluorescence, 3 h; at 10 µM; stronger effect = lower value. A general note: A flow cytometer gives signals particle by particle.
Test [2] in a line: TOR pathway GLN3 branch reporter MEP2-GFP changes – S. cerevisiae, multiplex flow cytometry, primary screen (AID 1867;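 active = GFP response, as percent of the DMSO control, above the screen-wide mean plus 3 SD, about 139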;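 note: median GFP channel fluorescence of barcode-gated MEP2-GFP cells measured by flow cytometry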). The following applies: S. cerevisiae MEP2-GFP strain, 3 h, at 10 µM, stronger effect = higher value, 100% means same as DMSO wells.
Test [3] can be described thus: TOR pathway RTG branch CIT2 reporter changes – S. cerevisiae, GFP fusion, multiplex flow cytometry, primary screen (AID 1870;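 active = percent response above a set limit, the screen-wide mean plus 3 SD, cut at about 130% in these data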;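 note: barcoded CIT2-GFP strain pooled with four other GFP strains with rapamycin as positive control; median GFP fluorescence per well over plate mean of DMSO wells so 100% = DMSO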). The following applies: S. cerevisiae CIT2-GFP expression, 3 h, at 10 µM, stronger effect = higher value.
The nature of test [4]: TOR pathway LAP4-GFP level changes – S. cerevisiae, multiplex flow cytometry, primary screen (AID 1873). The following applies: S. cerevisiae LAP4-GFP expression, 3 h, at 10 µM, stronger effect = higher value.
Test [5] is described as follows: yeast AGP1-GFP level changes, GLN3 branch – cell-based, multiplex flow cytometry, S. cerevisiae, primary screen (AID 1887;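 active = GFP signal above the screen-wide mean plus 3 SD, that is over about 124.5% of the solvent control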;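 note: AGP1-GFP fusion strain of S. cerevisiae within a five-strain barcoded multiplex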). The following applies: 3 h, at 10 µM, stronger effect = higher value.
A short description of test [6]: reduced mouse 2C T cell binding to pMHC/ICAM-1 vesicles – MLPCN validation set, flow cytometry, LFA-1/ICAM-1 modulator project, pilot screen (AID 2523;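 active = response below a set limit, under 55% cells CD8-positive and vesicle-bound, and CD8 cells' 90th-percentile brightness under 279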;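 for vesicle binding response: mean PE anti-B7-1 fluorescence of CD8+ cells relative to row control; 100% = QL9-loaded vesicles with DMSO vehicle in the same plate row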). The following applies: 2C mouse CD8+ T cells, at 7 µM, stronger effect = lower value; double positive events: measured here: CD8+/vesicle+ event percentage.
The target in test [7] is Integrin beta-1 (Homo sapiens) + Integrin alpha-4 (Homo sapiens) (UniProt P13612+P05556). Nature of the test: alpha4beta1 integrin LIBS antibody binding reduction – U937 cells, HUTS-21 mAb, flow cytometry, validation set, VLA-4 allosteric modulator project, pilot screen (AID 2674;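 active = inhibition above 50%, about 3 SD of the validation set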;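 note: antibody binding induced by the VLA-4 ligand LDV present at three times its Kd; 0% = LDV ligand with antibody and no compound and 100% = antibody without LDV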). The following applies: HUTS-21 LIBS mAb binding, at 6.7 µM, stronger effect = higher value, binding induced by LDV ligand.
Sequence of Integrin beta-1 (Homo sapiens) + Integrin alpha-4 (Homo sapiens) (P05556 whole entry, looked up): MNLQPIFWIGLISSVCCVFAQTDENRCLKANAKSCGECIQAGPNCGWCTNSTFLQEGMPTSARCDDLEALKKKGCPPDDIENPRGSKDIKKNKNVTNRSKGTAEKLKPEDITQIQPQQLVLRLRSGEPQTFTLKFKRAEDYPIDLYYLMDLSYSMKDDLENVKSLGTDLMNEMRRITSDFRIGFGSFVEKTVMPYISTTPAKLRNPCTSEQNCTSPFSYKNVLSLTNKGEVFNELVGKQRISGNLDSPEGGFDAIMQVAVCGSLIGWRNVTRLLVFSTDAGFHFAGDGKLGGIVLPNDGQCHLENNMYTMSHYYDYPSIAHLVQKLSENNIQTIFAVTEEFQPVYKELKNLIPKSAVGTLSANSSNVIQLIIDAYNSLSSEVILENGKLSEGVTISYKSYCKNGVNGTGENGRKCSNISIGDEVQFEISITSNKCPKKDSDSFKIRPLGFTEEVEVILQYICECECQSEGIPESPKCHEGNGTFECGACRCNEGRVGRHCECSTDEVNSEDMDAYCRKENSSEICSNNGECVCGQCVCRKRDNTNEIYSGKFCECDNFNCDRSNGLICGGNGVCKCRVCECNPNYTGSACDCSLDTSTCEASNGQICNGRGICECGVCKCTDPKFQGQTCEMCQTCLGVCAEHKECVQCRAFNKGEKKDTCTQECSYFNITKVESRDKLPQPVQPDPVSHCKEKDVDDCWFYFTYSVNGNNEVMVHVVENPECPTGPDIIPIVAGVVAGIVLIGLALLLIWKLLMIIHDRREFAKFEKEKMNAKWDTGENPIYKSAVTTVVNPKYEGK
Sequence of Integrin beta-1 (Homo sapiens) + Integrin alpha-4 (Homo sapiens) (P13612 whole entry, looked up): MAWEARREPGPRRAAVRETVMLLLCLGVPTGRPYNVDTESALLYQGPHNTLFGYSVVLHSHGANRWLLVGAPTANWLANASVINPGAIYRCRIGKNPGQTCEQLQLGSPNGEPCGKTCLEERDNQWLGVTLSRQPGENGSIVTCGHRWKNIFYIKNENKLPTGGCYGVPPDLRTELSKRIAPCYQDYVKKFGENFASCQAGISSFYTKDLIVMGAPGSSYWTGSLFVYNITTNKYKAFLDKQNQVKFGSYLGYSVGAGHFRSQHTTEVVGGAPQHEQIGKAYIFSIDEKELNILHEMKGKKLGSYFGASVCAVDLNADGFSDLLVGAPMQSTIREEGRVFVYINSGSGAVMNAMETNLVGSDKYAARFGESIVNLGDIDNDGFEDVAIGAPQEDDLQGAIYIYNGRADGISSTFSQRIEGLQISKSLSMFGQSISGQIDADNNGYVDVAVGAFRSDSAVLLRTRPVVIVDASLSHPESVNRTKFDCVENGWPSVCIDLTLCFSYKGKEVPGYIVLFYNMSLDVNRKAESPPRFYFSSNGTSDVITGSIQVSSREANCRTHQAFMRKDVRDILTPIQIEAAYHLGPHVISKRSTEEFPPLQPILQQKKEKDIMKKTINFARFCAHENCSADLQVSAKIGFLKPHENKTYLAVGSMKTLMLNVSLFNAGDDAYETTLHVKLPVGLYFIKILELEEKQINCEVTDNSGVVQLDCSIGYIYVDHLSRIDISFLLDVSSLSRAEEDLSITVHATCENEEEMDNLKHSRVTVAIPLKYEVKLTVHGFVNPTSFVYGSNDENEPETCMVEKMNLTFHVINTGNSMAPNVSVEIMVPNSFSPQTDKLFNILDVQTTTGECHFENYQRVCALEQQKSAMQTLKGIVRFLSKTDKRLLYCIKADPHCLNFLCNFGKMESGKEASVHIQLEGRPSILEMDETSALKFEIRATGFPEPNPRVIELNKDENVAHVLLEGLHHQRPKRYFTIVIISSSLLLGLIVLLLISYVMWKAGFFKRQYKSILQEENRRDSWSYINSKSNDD

Test [8] is described as follows: calorie-restriction mimetic ROS inhibitors, yeast – validation compound set, pilot screen (AID 2706;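 active = superoxide response below 65% of plate, a cut near 3 SD across the whole screen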;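 note: yeast exposed to compound for one week at 30 degrees C before staining; 100% = mean of all compound wells on the same plate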). The following applies: S. cerevisiae aging, superoxide DHE fluorescence; at 10 µM, stronger effect = lower value.
Test [9] has as its target Beta-adrenergic receptor kinase 1 (Homo sapiens) (UniProt P25098). As to the kind of experiment: GRK2 binders displacing RNA aptamer, biochemical, validation, human GRK2, bead flow cytometry (AID 488806;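 active = aptamer binding inhibition above 30%, about 3 SD of noise from non-fluorescent compounds; inactive = inhibition at or below 30%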). The following applies: bead-bound GRK2, FAM-aptamer displacement, at 10 µM, stronger effect = higher value.
Test [10] deals with AP-2 complex subunit beta (Homo sapiens) (UniProt P63010). Nature of the test: beta-arrestin/AP2 interaction blockers – biochemical, validation set, GST-AP2 beads, flow cytometry, pilot screen (AID 504541;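 active = inhibition above 54%, about 3 SD of non-fluorescent compounds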;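 note: AP2 carries R879A mutation and is captured from E. coli lysate; bead-bound FITC arrestin peptide fluorescence measuring arrestin peptide binding to AP2; 0% = DMSO wells and 100% = excess unlabeled arrestin peptide control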). The following applies: FITC arrestin peptide, at 10 µM, stronger effect = higher value, AP2 beta2 appendage fragment, R879A mutant.
Sequence of AP-2 complex subunit beta (Homo sapiens) (P63010 whole entry, looked up, the tested form may be a part, one chain of several): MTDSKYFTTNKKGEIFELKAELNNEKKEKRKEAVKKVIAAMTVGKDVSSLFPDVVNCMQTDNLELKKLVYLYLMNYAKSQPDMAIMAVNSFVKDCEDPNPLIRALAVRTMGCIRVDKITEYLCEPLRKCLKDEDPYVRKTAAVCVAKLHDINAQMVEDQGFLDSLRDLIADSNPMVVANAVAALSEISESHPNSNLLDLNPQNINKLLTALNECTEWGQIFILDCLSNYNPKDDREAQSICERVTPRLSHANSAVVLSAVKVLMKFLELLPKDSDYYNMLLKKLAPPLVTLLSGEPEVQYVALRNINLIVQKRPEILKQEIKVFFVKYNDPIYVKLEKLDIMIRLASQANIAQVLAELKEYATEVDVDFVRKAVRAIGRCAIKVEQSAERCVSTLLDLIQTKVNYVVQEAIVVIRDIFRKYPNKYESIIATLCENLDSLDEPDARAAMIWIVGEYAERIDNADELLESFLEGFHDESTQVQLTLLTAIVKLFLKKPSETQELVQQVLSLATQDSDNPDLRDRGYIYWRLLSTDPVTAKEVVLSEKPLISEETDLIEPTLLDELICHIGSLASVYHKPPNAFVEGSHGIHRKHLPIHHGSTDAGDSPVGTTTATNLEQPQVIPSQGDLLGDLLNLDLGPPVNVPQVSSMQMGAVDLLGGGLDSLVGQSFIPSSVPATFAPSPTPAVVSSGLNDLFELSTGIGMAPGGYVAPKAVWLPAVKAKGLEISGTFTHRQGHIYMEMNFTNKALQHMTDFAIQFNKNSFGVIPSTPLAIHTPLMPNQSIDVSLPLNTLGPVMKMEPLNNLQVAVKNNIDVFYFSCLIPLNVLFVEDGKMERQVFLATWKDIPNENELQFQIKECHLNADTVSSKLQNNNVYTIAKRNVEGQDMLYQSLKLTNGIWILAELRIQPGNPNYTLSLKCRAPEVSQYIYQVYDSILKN
Test [11] in a line: cytosolic pH regulators acting via V-ATPase – S. cerevisiae, pHLuorin, HTS validation (AID 504600; in the data active = response above about 15%;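 note: plate controls were DMSO for no effect and reference compound for full effect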). The following applies: V-ATPase proton transport, at 10 µM, stronger effect = higher value.
Test [12] deals with anti-desmoglein-3 scFv antibody binding to human DSG3. As to the kind of experiment: blockers of pathogenic pemphigus antibody–desmoglein-3 binding – biochemical, validation compound set, bead-based, flow cytometry, pilot screen (AID 588368;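 active = binding below the plate cutoff, the plate median minus 3 SD, with a reading above zero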;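 note: signal is the median channel fluorescence of bead-bound GFP antibody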). The following applies: Protein G beads, DSG3-Fc, scFv-GFP binding, at 10 µM, stronger effect = lower value.
Test [13] in a line: Nile Red efflux blockade in pump-expressing yeast – validation compound set, multiplex, phenotypic, pilot screen (AID 588506;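 active = efflux inhibition above 0.42, the validation set average plus 4 SD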;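 note: Nile Red retained in cells so higher fluorescence means more efflux inhibition; 0 = negative control wells and 1 = enniatin B 25 µM full block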). The following applies: S. cerevisiae pump-expressing triplex, Nile Red efflux flow cytometry; at 10 µM; stronger effect = higher value; the pumps come from Candida albicans.
The target of test [14] is ATP-binding cassette sub-family B member 6 (Homo sapiens) (UniProt Q9NP58). Nature of the test: blockers of ABCB6-driven porphyrin uptake – K562-ABCB6 cells, flow cytometry, validation set, pilot screen (AID 588550;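 active = inhibition above the screen-wide mean plus 3 SD, about 51%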;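 note: 0% = DMSO wells and 100% = benzethonium chloride 70 µM positive control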). The following applies: K562-ABCB6 porphyrin accumulation, 1 h, at 10 µM, stronger effect = higher value.
Sequence of ATP-binding cassette sub-family B member 6 (Homo sapiens) (Q9NP58 whole entry, looked up): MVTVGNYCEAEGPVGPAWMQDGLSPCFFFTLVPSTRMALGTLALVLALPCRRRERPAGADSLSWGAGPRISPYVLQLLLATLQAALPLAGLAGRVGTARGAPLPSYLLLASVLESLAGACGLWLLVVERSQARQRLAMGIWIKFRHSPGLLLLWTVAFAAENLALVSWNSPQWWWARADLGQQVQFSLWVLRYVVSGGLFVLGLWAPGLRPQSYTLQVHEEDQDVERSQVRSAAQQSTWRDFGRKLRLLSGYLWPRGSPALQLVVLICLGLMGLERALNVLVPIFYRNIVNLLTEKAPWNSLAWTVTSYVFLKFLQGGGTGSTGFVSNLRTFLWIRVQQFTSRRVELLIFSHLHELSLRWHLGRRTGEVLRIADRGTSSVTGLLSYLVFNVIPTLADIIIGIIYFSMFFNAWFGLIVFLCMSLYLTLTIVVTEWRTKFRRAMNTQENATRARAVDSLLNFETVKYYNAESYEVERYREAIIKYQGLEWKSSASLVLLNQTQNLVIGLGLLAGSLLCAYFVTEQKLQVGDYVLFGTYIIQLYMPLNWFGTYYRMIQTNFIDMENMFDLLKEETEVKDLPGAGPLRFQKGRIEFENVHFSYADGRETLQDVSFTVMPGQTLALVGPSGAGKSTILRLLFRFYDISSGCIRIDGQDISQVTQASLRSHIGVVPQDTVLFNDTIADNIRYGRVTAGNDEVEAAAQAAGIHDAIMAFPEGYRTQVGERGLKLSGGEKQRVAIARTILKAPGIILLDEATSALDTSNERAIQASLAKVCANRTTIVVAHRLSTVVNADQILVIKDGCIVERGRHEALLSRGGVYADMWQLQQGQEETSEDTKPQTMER
The nature of test [15]: AML differentiation inducers, ER-HoxA9 marrow cells – cell-based, GFP/MAC1 double positive, flow cytometry, validation set, primary screen (AID 588685;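 active = differentiation response of at least 50%, scaled between solvent and reference control, from cells with both markers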;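 note: compound exposure lasts four days before antibody staining and flow analysis; 0% = DMSO wells and 100% = 5 µM fulvestrant positive control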). The following applies: stronger effect = higher value, normalized: vehicle 0, fulvestrant 100.

Results filed as inconclusive are left out. Activity calls are given as the source filed them.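 Rule for the calls, unless noted: active = GFP signal, as percent of the solvent control, above the screen mean plus 3 SD, about 149; inconclusive = no reading because the compound's own fluorescence upset strain identification; inactive = the rest.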

What is called inhibition is the relative decrease from the control value, in per cent.

Sequence of Beta-adrenergic receptor kinase 1 (Homo sapiens) (P25098 whole entry, looked up): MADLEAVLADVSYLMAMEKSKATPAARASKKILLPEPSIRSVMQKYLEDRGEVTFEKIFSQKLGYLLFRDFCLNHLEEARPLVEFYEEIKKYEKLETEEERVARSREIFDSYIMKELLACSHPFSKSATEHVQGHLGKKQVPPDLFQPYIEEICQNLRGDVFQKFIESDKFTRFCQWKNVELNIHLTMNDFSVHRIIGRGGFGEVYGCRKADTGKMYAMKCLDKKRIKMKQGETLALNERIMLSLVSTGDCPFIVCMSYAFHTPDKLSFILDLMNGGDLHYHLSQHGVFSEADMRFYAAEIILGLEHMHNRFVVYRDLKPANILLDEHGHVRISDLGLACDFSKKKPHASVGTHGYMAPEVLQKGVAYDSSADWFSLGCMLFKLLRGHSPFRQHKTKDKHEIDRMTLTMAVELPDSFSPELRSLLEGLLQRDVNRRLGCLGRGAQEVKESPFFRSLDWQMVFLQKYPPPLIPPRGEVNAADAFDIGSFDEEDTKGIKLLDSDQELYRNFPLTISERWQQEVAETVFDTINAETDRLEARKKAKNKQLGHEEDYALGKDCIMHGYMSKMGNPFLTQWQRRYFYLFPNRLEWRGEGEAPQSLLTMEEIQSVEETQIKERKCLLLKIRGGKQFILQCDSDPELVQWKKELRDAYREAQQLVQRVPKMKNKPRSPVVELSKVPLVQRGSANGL

With `O=[N+]([O-])c1ccc2cn[nH]c2c1`, in test [1], the percent of DMSO control GFP was 102% (inactive). Besides, the GFP response vs DMSO was 106% (inactive) in test [2] and 93.3% (inactive) in [4]. Moreover, in [3], the percent response of DMSO control is 102% (inactive). Also, the GFP response, % of DMSO in test [5] is 97.3% (inactive). For the same compound, the double positive events in test [6] worked out at 60.3%. Moreover, the vesicle binding response in test [6] was 265% (inactive). The inhibition was 12.8% (inactive) in test [7], -5.23% (inactive) in [10] and 10% (inactive) in [14]. Also, the superoxide response (% of plate) in test [8] was 97.5% (inactive). The aptamer binding inhibition in [9] is 1% (inactive). Moreover, the response in [11] was -6.52% (inactive). Besides, in test [12], the binding (% of control) is 98.2% (inactive). In addition, in [13], the efflux inhibition (fraction of control) is -0.05 (inactive). Besides, the differentiation response in [15] is -8.27% (inactive).

For `COc1cc(OC)cc(C(=O)N[C@@H](CCSC)c2nc3ccccc3[nH]2)c1`, the percent of DMSO control GFP in [1] was 98% (inactive). The GFP response vs DMSO was 88.7% (inactive) in test [2] and 91.3% (inactive) in [4]. Also, in test [3], the percent response of DMSO control is 105% (inactive). In test [5], the GFP response, % of DMSO is 96.4% (inactive). The double positive events in test [6] worked out at 49.2%. Moreover, the vesicle binding response in test [6] is 158% (inactive). Further, the inhibition in test [7] is -13.3% (inactive); in test [10], -7.65% (inactive); in [14], 3% (inactive). The superoxide response (% of plate) in test [8] is 98.5% (inactive). The aptamer binding inhibition in test [9] is 1% (inactive). Also, the response in test [11] is 0.15% (inactive). Besides, the binding (% of control) in test [12] is 99.3% (inactive). The efflux inhibition (fraction of control) in [13] is -0.12 (inactive). Besides, the differentiation response in [15] was -8.27% (inactive).

`O=C(O)CCCCCCCC(=O)O`: the percent of DMSO control GFP in test [1] is 100% (inactive). Further, the GFP response vs DMSO in test [2] was 99.9% (inactive); in [4], 117% (inactive). In test [3], the percent response of DMSO control is 90% (inactive). For the same compound, the GFP response, % of DMSO in test [5] was 97.5% (inactive). Further, the double positive events in test [6] came out at 58.5%. Also, the vesicle binding response in [6] is 171% (inactive). Besides, the inhibition is -6.77% (inactive) in test [7], 12.5% (inactive) in test [10] and -18% (inactive) in [14]. Besides, in test [8], the superoxide response (% of plate) was 101% (inactive). Besides, the aptamer binding inhibition in test [9] is 4% (inactive). Further, in test [11], the response is 0.2% (inactive). The binding (% of control) in [12] is 99% (inactive). The efflux inhibition (fraction of control) in test [13] is 0.14 (inactive). For the same compound, the differentiation response in test [15] was 24% (inactive).

As for `COc1c(C)cc(C(=O)C2CCCN(Cc3ccc(Oc4ncccn4)cc3)C2)cc1C` (stereo not given), the percent of DMSO control GFP in test [1] is 99.5% (inactive). The GFP response vs DMSO in test [2] was 107% (inactive); in test [4] it was 103% (inactive). Further, the percent response of DMSO control in test [3] was 112% (inactive). Moreover, in test [5], the GFP response, % of DMSO is 103% (inactive). This compound also gave a double positive events in test [6] of 56.4%. For the same compound, in test [6], the vesicle binding response is 202% (inactive). Further, the inhibition in test [7] is -4.9% (inactive); in test [10] it was 4.02% (inactive); in test [14], 5% (inactive). Besides, the superoxide response (% of plate) in test [8] was 99.2% (inactive). Further, the aptamer binding inhibition in test [9] was 0% (inactive). In addition, in [11], the response was 0.79% (inactive). The binding (% of control) in [12] was 101% (inactive). For the same compound, the efflux inhibition (fraction of control) in test [13] is -0.01 (inactive). In addition, in test [15], the differentiation response was -30.9% (inactive).

With `CC(=O)c1c(N)nc2n(c1=O)CCCCC2`, in [1], the percent of DMSO control GFP is 103% (inactive). For the same compound, the results for the GFP response vs DMSO in test [2] and in test [4] were 102% (inactive) and 93.3% (inactive), respectively. Moreover, in [3], the percent response of DMSO control is 108% (inactive). The GFP response, % of DMSO in test [5] was 102% (inactive). Further, the double positive events in test [6] is 55.2%. Also, the vesicle binding response in test [6] is 201% (inactive). Besides, the values for the inhibition in test [7], in test [10] and in test [14] were 14.7% (inactive), 2.65% (inactive) and 10% (inactive), respectively. The superoxide response (% of plate) in test [8] was 94.2% (inactive). The aptamer binding inhibition in test [9] was 4% (inactive). The response in test [11] was 0.91% (inactive). For the same compound, the binding (% of control) in test [12] was 98.7% (inactive). The efflux inhibition (fraction of control) in test [13] is -0.09 (inactive). Moreover, the differentiation response in test [15] is 9.49% (inactive).
